Common to all, as to assay: cell viability relative to vehicle control; higher = less cytotoxic
The subject of one test is K562. As to conditions: 10 µM; SRSF2 genotype: SRSF2 wt/wt. The gist of the method: (§1)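 Mutant clones made by CRISPR editing and their isogenic wild-type counterparts, from four leukaemia lines, were exposed to a single 10 µM dose of each library compound for 48 h. The supernatant was then removed and CellTiter-Glo luminescence was read. Viability was reported as percent of the on-plate vehicle control.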

The test system of the next test is MARIMO. The settings on record: 10 µM. The method, boiled down: as §1
The test system of a further test is MOLM14. As to conditions: 10 µM. The gist of the method:
as §1

For another test, the system named is OCI-AML2. The settings on record: 10 µM. The gist of the method: as §1

Several values for one entry are separate records, joined by “and”; a condition that tells them apart may be missing. Identical values can stand only once.

For `O=c1cc(-c2ccc(O)c(O)c2O)oc2ccccc12`, the cell viability (in general, a read-out of living cells in per cent, often relative to untreated cells) is 69.2% in the test on K562; 98.5% in the test on MARIMO (SRSF2 genotype: SRSF2 P95H/wt); 87.9% in the test on MARIMO (SRSF2 genotype: SRSF2 wt/wt); 81.8% in the test on MOLM14 (SRSF2 genotype: SRSF2 P95H/wt); 68.4% in the test on MOLM14 (SRSF2 genotype: SRSF2 wt/wt); 108% with OCI-AML2 (SRSF2 genotype: P95H/wt). For the same compound, in the test on OCI-AML2 (SRSF2 genotype: wt/wt), the cell viability was found to be 105%.

For the compound `O=C1[C@H](Cc2ccc(O)cc2)N2C(=O)CCN(C(=O)NCc3ccccc3)[C@H]2CN1Cc1cccc2ccccc12`, the cell viability in the test on K562 is 47% and 37.9%; in the test on MARIMO (SRSF2 genotype: SRSF2 P95H/wt), 60.6% and 53.5%; in the test on MARIMO (SRSF2 genotype: SRSF2 wt/wt), 59.4% and 48.2%; with MOLM14 (SRSF2 genotype: SRSF2 P95H/wt), 63.6% and 52%; in the test on MOLM14 (SRSF2 genotype: SRSF2 wt/wt) it was 43.8% and 35.6%; in the test with OCI-AML2 (SRSF2 genotype: P95H/wt) it was 54.4% and 45.4%. In addition, the cell viability in the test with OCI-AML2 (SRSF2 genotype: wt/wt) was 42.3% and 36.8%.

On to `CC(Nc1nc(N2CCCC2)nc2ccccc12)c1ccccc1` (stereo not drawn) [Importazole], for which the cell viability with K562 was determined as 29.2%; in the test on MARIMO (SRSF2 genotype: SRSF2 P95H/wt), 46.3%; in the test on MARIMO (SRSF2 genotype: SRSF2 wt/wt) it was 64.7%; in the test with MOLM14 (SRSF2 genotype: SRSF2 P95H/wt) it was 51.2%; in the test on MOLM14 (SRSF2 genotype: SRSF2 wt/wt), 48.2%; in the test with OCI-AML2 (SRSF2 genotype: P95H/wt) it was 51.8%. For the same compound, in the test with OCI-AML2 (SRSF2 genotype: wt/wt), the cell viability was 58.2%.

`NC(=O)Nc1sc(-c2ccc(F)cc2)cc1C(N)=O`: the cell viability with K562 turned out to be 79.8%; in the test on MARIMO (SRSF2 genotype: SRSF2 P95H/wt) it was 56.3%; in the test on MARIMO (SRSF2 genotype: SRSF2 wt/wt), 50%; in the test with MOLM14 (SRSF2 genotype: SRSF2 P95H/wt) it was 20.5%; in the test on MOLM14 (SRSF2 genotype: SRSF2 wt/wt) it was 11%; with OCI-AML2 (SRSF2 genotype: P95H/wt), 20.2%. For the same compound, the cell viability in the test on OCI-AML2 (SRSF2 genotype: wt/wt) turned out to be 26.5%.

In the case of `Cc1coc2c1C(=O)C(=O)c1c-2ccc2c1CCCC2(C)C` [Tanshinone IIA (Tanshinone B)], the cell viability was 52.2% with K562; 98.2% in the test with MARIMO (SRSF2 genotype: SRSF2 P95H/wt); 89% with MARIMO (SRSF2 genotype: SRSF2 wt/wt); 88.8% with MOLM14 (SRSF2 genotype: SRSF2 P95H/wt); 79.7% with MOLM14 (SRSF2 genotype: SRSF2 wt/wt); 84.1% in the test with OCI-AML2 (SRSF2 genotype: P95H/wt). Further, the cell viability in the test on OCI-AML2 (SRSF2 genotype: wt/wt) was 83.3%.

Take `O=C(O[C@@H]1O[C@@H]2COC(=O)c3cc(O)c(O)c(O)c3-c3c(cc(O)c(O)c3O)C(=O)O[C@H]([C@H]1O)[C@@H]2O)c1cc(O)c(O)c(O)c1` [Corilagin]: the cell viability in the test with K562 stood at 81.5%; with MARIMO (SRSF2 genotype: SRSF2 P95H/wt), 86.9%; in the test with MARIMO (SRSF2 genotype: SRSF2 wt/wt) it was 81.3%; in the test on MOLM14 (SRSF2 genotype: SRSF2 P95H/wt), 86.4%; in the test with MOLM14 (SRSF2 genotype: SRSF2 wt/wt), 82.2%; in the test with OCI-AML2 (SRSF2 genotype: P95H/wt), 103%. Besides, the cell viability in the test on OCI-AML2 (SRSF2 genotype: wt/wt) came to 96.2%.

For `O=C(NC1CC1)c1cc(-c2cccs2)on1` [Isoxazole 9 (ISX-9)], the cell viability with K562 amounted to 53.5%; with MARIMO (SRSF2 genotype: SRSF2 P95H/wt), 58.5%; in the test on MARIMO (SRSF2 genotype: SRSF2 wt/wt), 63%; in the test with MOLM14 (SRSF2 genotype: SRSF2 P95H/wt), 46.8%; in the test on MOLM14 (SRSF2 genotype: SRSF2 wt/wt), 35.5%; in the test with OCI-AML2 (SRSF2 genotype: P95H/wt), 74.8%. In addition, the cell viability in the test with OCI-AML2 (SRSF2 genotype: wt/wt) stood at 74.7%.

In the case of `CCNC(=O)C#Cc1ccc2c(C(=Nc3ccc(CN(C)C)cc3)c3ccccc3)c(O)[nH]c2c1`, the cell viability came to 53.4% with K562; 26.7% in the test on MARIMO (SRSF2 genotype: SRSF2 P95H/wt); 25.1% in the test with MARIMO (SRSF2 genotype: SRSF2 wt/wt); 4.97% with MOLM14 (SRSF2 genotype: SRSF2 P95H/wt); 7.91% with MOLM14 (SRSF2 genotype: SRSF2 wt/wt); 11.9% in the test with OCI-AML2 (SRSF2 genotype: P95H/wt). In addition, in the test with OCI-AML2 (SRSF2 genotype: wt/wt), the cell viability was 17.2%.

For the compound `Cc1cc(C)c(Nc2ccnc(Nc3ccc(C#N)cc3)n2)c(C)c1` [Dapivirine (TMC120)], the cell viability worked out at 45.5% with K562; 86% in the test with MARIMO (SRSF2 genotype: SRSF2 P95H/wt); 70.6% with MARIMO (SRSF2 genotype: SRSF2 wt/wt); 75% in the test with MOLM14 (SRSF2 genotype: SRSF2 P95H/wt); 81.1% in the test on MOLM14 (SRSF2 genotype: SRSF2 wt/wt); 69% in the test on OCI-AML2 (SRSF2 genotype: P95H/wt). For the same compound, in the test with OCI-AML2 (SRSF2 genotype: wt/wt), the cell viability is 31.3%.

The values above are taken from the supplement of paper PMC10981050.
